Hits are enriched below; roughly 3.5% of the tested compounds scored in any of these assays.
Hck Nef HTS: human Hck-Nef kinase inhibition; hit rate 0.68% among 220,000; inhibition, % at 20 µM; AID 463187; P08631; Recombinant Hck-YEEI plus Nef, Z-Lyte FRET kinase assay;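 active = Hck-Nef kinase inhibition above about 50%, limit read from the data; inactive = inhibition below that limit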;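 note: 0% = DMSO with Hck plus Nef and 100% = Hck alone without Nef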
Mcl1 Bid PPI: Mcl-1/Bid interaction inhibition. inhibition, % at 21.7 µM. TR-FRET Mcl-1/Bid-Dy647 peptide binding, 1536-well. Q07820. hit rate 0.97% among 220,000;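 active = compounds that cut the binding signal by more than half at the single screening dose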;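 note: His-tagged Mcl-1 with europium anti-His antibody binding Bid BH3 peptide; 0% = Mcl-1 plus peptide wells and 100% = peptide-only wells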
Target sequence (Q07820 whole entry, looked up): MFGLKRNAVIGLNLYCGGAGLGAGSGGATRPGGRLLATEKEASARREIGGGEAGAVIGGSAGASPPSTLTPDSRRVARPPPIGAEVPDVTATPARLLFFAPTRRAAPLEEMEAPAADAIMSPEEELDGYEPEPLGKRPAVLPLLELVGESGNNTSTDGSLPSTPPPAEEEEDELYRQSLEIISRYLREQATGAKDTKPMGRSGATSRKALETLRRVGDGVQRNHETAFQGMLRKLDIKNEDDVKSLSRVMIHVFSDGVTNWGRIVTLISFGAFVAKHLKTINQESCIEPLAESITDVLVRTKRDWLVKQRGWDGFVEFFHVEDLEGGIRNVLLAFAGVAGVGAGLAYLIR
Mcl1 Noxa PPI: Mcl-1/Noxa interaction inhibition | Q07820 | TR-FRET Mcl-1/Noxa peptide binding, 2 h | inhibition, % at 21.7 µM | hit rate 1.5% among 220,000 | AID 1022;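 active = compounds that cut the protein-peptide binding signal by more than 50% relative to plate controls in a single-dose test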;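 note: His-tagged Mcl-1 with rhodamine Noxa BH3 peptide and terbium anti-His antibody; 0% = Mcl-1 plus Noxa peptide wells and 100% = peptide-only wells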
14-3-3 Bad inh: disrupts binding of bovine 14-3-3 zeta to phospho-Bad peptide; TR-FRET 14-3-3zeta/Dy647-pBad peptide displacement, 1 h; inhibition, % at 21.7 µM; hit rate 0.71% among 220,000;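 active = inhibition above about 70%, limit read from the data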;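 note: 0% = full 14-3-3 plus peptide FRET controls and 100% = background without 14-3-3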
eIF4E-4G inh: blocks eIF4E binding to eIF4G. inhibition, % at 21.7 µM. TR-FRET eIF4E-eIF4GI(517-606) binding, 2 h. hit rate 0.37% among 220,000. P63073+Q04637;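 active = inhibition above about 30%, limit read from the data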;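 note: 0% = full FRET control wells and 100% = background wells lacking eIF4GI fragment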
Bim-Mcl-1: disrupts Bim peptide binding to human Mcl-1; Q07820; Bead-based flow cytometry, Bim peptide-Mcl-1 binding; hit rate 0.1% among 190,000; inhibition, % at 10 µM; AID 1009; in the data active = inhibition above about 40%;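 note: 0% = no compound tracer wells and 100% = peptide blocker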
Hck-Nef confirm: confirmation of Hck-Nef kinase inhibitors. AID 463188. calls only at 10 µM. shares compounds with Hck Nef HTS. hit rate 28% among 1,300. Recombinant Hck-YEEI:Nef, Z-Lyte FRET kinase assay;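 active = average inhibition of at least 50%, with Z-scores no higher than 3 in both the phospho-tyrosine peptide and fluorescence counterscreens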
Active calls of the source: *; i = inactive; · = not tested or not shown; + = active, no number.

SMILES | Hck Nef HTS | Mcl1 Bid PPI | Mcl1 Noxa PPI | 14-3-3 Bad inh | eIF4E-4G inh | Bim-Mcl-1 | Hck-Nef confirm
CCCCCCn1c(N)c(C(=O)NCCN2CCOCC2)c2nc3ccccc3nc21 | 65* | -7 | -6 | 4 | 1 | -2 | i
CCC12C=CCN3CCC4(c5cc(Br)c(OC)cc5N(C)C4C(O)(C(=O)OC)C1OC(C)=O)C32 (configuration not stated) | 0 | -11 | -8 | -5 | -1 | 0 | ·
O=C1NC(=O)N(CCc2ccc(F)cc2)C(=O)/C1=C/c1cccs1 | 149* | 10 | 23 | 25 | -4 | 2 | +
CCCC/C(=N/O)c1c(C)[nH]c2ccccc12 | 16 | -54 | 1 | -7 | 4 | 0 | ·
O=C1NC(=O)N(c2ccc3c(c2)OCO3)C(=O)/C1=C\c1ccc(-c2ccccc2C(=O)O)o1 | 45 | -20 | 45 | 9 | 4 | · | ·
O=C1NC(=O)N(Cc2ccco2)C(=O)/C1=C/c1ccc(-c2cccc([N+](=O)[O-])c2)o1 | 52* | -2 | 93* | 23 | 6 | 8 | +
Cc1cccc(N2C(=O)NC(=O)/C(=C/c3ccc(-c4ccc(C(=O)O)c(Cl)c4)o3)C2=O)c1 | 59* | -15 | 12 | -13 | 3 | 0 | i
CC(C)OCCCNC(=O)c1c(N)n(CC2CCCO2)c2nc3ccccc3nc12 (configuration not stated) | 52* | · | · | · | · | 4 | ·
O=C1OC(c2ccc([N+](=O)[O-])cc2)=N/C1=C/N1CC2CC(C1)c1cccc(=O)n1C2 (configuration not stated) | -6 | -34 | -6 | -3 | -10 | · | ·
Nc1cc(Cl)c2nonc2c1[N+](=O)[O-] | 0 | -12 | 27 | 9 | -6 | -6 | ·
O=C(NCCCN1CCOCC1)C(Cl)(Cl)Cl | 4 | -15 | -10 | -23 | -3 | -1 | ·
COc1ccc(/C=C2/C(=O)N(Cc3ccco3)C(=O)N(C(C)C)C2=O)cc1 | 95* | 4 | 20 | -1 | 2 | -4 | i
O=C1NC(=O)N(CCc2ccc(F)cc2)C(=O)/C1=C/c1ccco1 | 167* | -42 | 5 | 20 | 18 | -1 | +
CCCNC(=O)c1c(N)n(CC2CCCO2)c2nc3ccccc3nc12 (configuration not stated) | 57* | -12 | 10 | -6 | -1 | -1 | ·
